# Measured values as given in PubChem BioAssay (EPA / NIEHS).
# Active and inactive are the calls of the source. The calls were made as follows: active = hit-call score of the fitted dose curve at least 0.9, where 1 is the maximum; inactive = score below 0.9.
# Read-out: matrix metalloproteinase-10 (MMP10), MMP10 (gene 4319)
# Assay: LTEA_HepaRG_MMP10: Life Technologies and Expression Analysis (LTEA) Assay for matrix metalloproteinase-10 (MMP10) using HepaRG (AID 2283517)
# Conditions: mRNA level, 48 h; actives raise or lower the signal
# Description: LTEA_HepaRG is a cell based, multiplexed-readout assay that uses HepaRG, a human liver cell line, with measurements taken at 48 hours after chemical dosing on a 96-well plate.LTEA_HepaRG_MMP10 is one of 102 assay component(s) measured in the LTEA HepaRG cell culture assay. It is a marker of Fibrosis.Data from the assay component LTEA_HepaRG_MMP10 was analyzed into 1 endpoint. This assay endpoint, LTEA_HepaRG_MMP10, was analyzed with bidirectional fitting relative to DMSO as the negative control and baseline of activity. Using a type of inducible reporter, measures of mRNA induction for gain or loss-of-signal activity can be used to understand regulation of transcription factor activity. To generalize the intended target to other relatable targets, this assay endpoint is annotated to the protease intended target family, where the subfamily is matrix metalloproteinase.
# A total of 1060 chemcials from the ToxCast library were tested in eight-point concentration-response experiments. Cell culture and cytotoxicity assays were conducted at Thermo Fisher Scientific's Custom Services facility (Madison, WI). A single lot of human HepaRG cells (Thermo Fisher Scientific, Frederick, MD) was used for the cell culture experiments. 96-well format collagen type I coated plates of human HepaRG cells were prepared using established methods. Briefly, cryopreserved HepaRG cells were thawed, plated at a density of approximately 100,000 cells/well in HepaRG Thaw, Plate, and General Purpose media (HPRG770, Thermo Fisher Scientific), and incubated for 48 hours. 0.5% DMSO was selected as vehicle control to balance the requisite need of DMSO in HepaRG cultures to maintain differentiation (for example, baseline metabolism, proportions of hepatocytes vs. cholangiocytes), while enabling further hepatic receptor pathway activation (for example, PXR and CAR) in response to chemical exposure. 48 hours after plating, the culture medium was replaced with HepaRG Serum-Free Incudtion Media. Cells were exposed to each test chemical in duplicate and maintained in CO2 incubators for another 48 hours. Chemical plates were thawed to room temperature and 200x concentrations of treatment groups were prepared. 8-point conentration-reponse curves were made with the highest exposure at 100 uM, followed by half-log dilutions, all in 0.5% DMSO. Each test plate contained variouse controls, induction positive controls (1mM phenobarbital), cytotoxicity positive controls ([…] aflatoxin B1), vehicle controls (0.5% DMSO), and total lysis controls (0.5% DMSO). Cell morphology images were taken using an Essen IncuCyte FLR automated microscope, with six 96-well plates imaged in about 24 minutes. Images were captured and exported and JPEG files. Spent culture media was transfered to black-well plates for the LDH assay, and remaining media was sorted at -80 C for later use. Cells were treated with RLT buffer and frozen until shipped for gene expression analysis. Total RNA was isolated from the cell suspension in 75 uL of Buffer RLT (Qiagen, Germantown, MD 20874) by Quintiles/Expression Analysis (Durham, NC) using a custom isolation procedure. Total RNA from each plate well was transferred to a preamplification plate. Fluidigm's 96.96 Dynamic ArrayTM (Fluidigm, Amsterdam, the Netherlands) technology was used for gene expression analyses by quantitative reverse transcription polymerase chain reaction (qRT-PCR, performed by Quintiles/Expression Analysis, Durham, NC)89. Standard TaqManTM Assays (Applied Biosystems/ThermoFisher Scientific, Foster City, CA) were used to assess the expression of 93 genes selected based on their selectivity and sensitivity to important hepatic receptors known to be modulated by environmental chemicals; importance in human hepatocyte functionality; and hepatotoxicity. […]
Structure (SMILES),AC50,outcome
CCCCc1oc2ccccc2c1C(=O)c1cc(I)c(OCCN(CC)CC)c(I)c1,54.7 µM (active),–
CCCCC=O,–,inactive
CCCCCCCCCCCCOS(=O)(=O)O,70.2 µM (active),–
CCC(C)c1ccccc1O (stereo unspecified),–,inactive
CN(C)CCOC(c1ccccc1)c1ccccc1,–,inactive
O=C(CCCN1CCC(O)(c2ccc(Cl)cc2)CC1)c1ccc(F)cc1,82.4 µM (active),–
CN(Cc1cnc2nc(N)nc(N)c2n1)c1ccc(C(=O)N[C@@H](CCC(=O)O)C(=O)O)cc1,–,inactive
Cc1[nH]nc2c1N=C(c1ccccc1Cl)c1cc([N+](=O)[O-])ccc1N2,5.91 µM (active),–
O=C1NS(=O)(=O)c2ccccc21,–,inactive
CCCCC(CC)C(=O)O (stereo unspecified),–,inactive
CC(=O)Nc1ccc(O)cc1,–,inactive
CCCCCCCCCCCCCCC,–,inactive
O=C(c1ccccc1)c1ccccc1,–,inactive
N=C(N)c1ccc(OCCCCCOc2ccc(C(=N)N)cc2)cc1,26.1 µM (active),–
OCC(CO)(CBr)CBr,–,inactive
CS(=O)(=O)c1ccc([C@@H](CC2CCCC2)C(=O)Nc2cnccn2)cc1Cl,79.5 µM (active),–
